Assay [1] can be described thus: NCI Yeast Anticancer Drug Screen. Data for the rad50 strain (AID 155).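 Also: 0% = growth of vehicle-only cultures of the same strain.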 Particulars: S. cerevisiae rad50 strain growth inhibition, hits give high values. The method, boiled down: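 DNA repair mutant yeast, compound exposure, growth read-out; inhibition is taken relative to vehicle.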
Assay [2] in a line: NCI Yeast Anticancer Drug Screen. Data for the mec2-1 strain (AID 157). Particulars: S. cerevisiae mec2-1 strain, hits give high values. The method, boiled down:
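Each compound was tested on mec2-1 yeast, a strain altered in DNA damage repair or cell cycle control. Growth inhibition is reported relative to vehicle.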

A short description of assay [3]: NCI Yeast Anticancer Drug Screen. Data for the sgs1 mgt1 strain (AID 161).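 Also: 0% = growth of cultures given vehicle only.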 The conditions noted are these: S. cerevisiae sgs1 mgt1 strain, hits give high values. The method, boiled down: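 Genetically altered yeast, compound exposure, growth inhibition relative to vehicle.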
Assay [4] in a line: NCI Yeast Anticancer Drug Screen. Data for the cln2 rad14 strain (AID 165).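 Also: 0% = growth equal to vehicle treated cultures.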 Particulars: S. cerevisiae cln2 rad14 strain, hits give high values. The method, boiled down: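 Test compounds were added to cln2 rad14 yeast cultures; inhibition of growth was then determined by comparison with vehicle treatment.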
The nature of assay [5]: NCI Yeast Anticancer Drug Screen. Data for the bub3 strain (AID 167). Particulars: S. cerevisiae bub3 mutant strain, hits give high values. The method, boiled down:
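In this screen, a yeast mutant lacking normal mitotic checkpoint function is challenged with compound. Relative growth versus vehicle gives the inhibition value.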

Assay [6] can be described thus: NCI Yeast Anticancer Drug Screen. Data for the mlh1 rad18 strain (AID 175). The conditions noted are these: S. cerevisiae mlh1 rad18 strain growth inhibition, hits give high values. A digest of the protocol:
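Inhibition values reflect reduced growth of mutant yeast versus vehicle-treated controls following compound exposure; the mutations affect DNA damage repair.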

The mark [7] stands for this setting: at 5.0 µM (retest, dose inferred, filed as 0.5).
[8] abbreviates: at 50.0 µM (retest, dose inferred, filed as 5.0).

SMILES strings stand for the structures. This is part of a sample that, as a whole, favours compounds with a hit. Of some 79,000 tested, about 15% had one in any assay. Unmarked numbers belong to inactive results. The source made the active and inactive calls. Rule as the data show it: active = growth inhibition above about 70%; inactive = the rest.

As for `CC(=O)C(=C(I)I)c1ccccc1`, the growth inhibition is -20% in assay [1] (setting [7]); 71% (active) in assay [1] (setting [8]); 51.6% in assay [1] (at 50.0 µM); -21% in assay [2] (setting [7]); 89% (active) in assay [2] (setting [8]); 55% in assay [2] (at 50.0 µM). Moreover, the growth inhibition was -27% in assay [3] (setting [7]); 93% (active) in assay [3] (setting [8]); 73.7% (active) in assay [3] (at 50.0 µM); 8% in assay [4] (setting [7]); 34% in assay [4] (setting [8]); 30.8% in assay [4] (at 50.0 µM). The growth inhibition was -34% in assay [5] (setting [7]); 83% (active) in assay [5] (setting [8]); 33.4% in assay [5] (at 50.0 µM); -28% in assay [6] (setting [7]); 80% (active) in assay [6] (setting [8]); 24.2% in assay [6] (at 50.0 µM).

In the case of `O=C(Cc1ccccc1)OC(C(=O)c1ccccc1)c1ccccc1` (configuration not stated), the growth inhibition in assay [1] (setting [7]) was 4%; in assay [1] (setting [8]), 94% (active); in assay [1] (at 50.0 µM), -15.7%; in assay [2] (setting [7]) it was 7%; in assay [2] (setting [8]), 95% (active); in assay [2] (at 50.0 µM), 10.3%. Besides, the growth inhibition in assay [3] (setting [7]) is 3%; in assay [3] (setting [8]) it was 93% (active); in assay [3] (at 50.0 µM), -0.1%; in assay [4] (setting [7]), 2%; in assay [4] (setting [8]) it was 90% (active); in assay [4] (at 50.0 µM) it was -12.3%. For the same molecule, the growth inhibition in assay [5] (setting [7]) was 20%; in assay [5] (setting [8]) it was 92% (active); in assay [5] (at 50.0 µM), 72.2% (active); in assay [6] (setting [7]) it was 4%; in assay [6] (setting [8]), 92% (active); in assay [6] (at 50.0 µM) it was -3.1%.

For `CSC(=S)OC1CC(n2cnc3c(NC(=O)c4ccccc4)ncnc32)OC1CO[Si](C)(C)C(C)(C)C` (configuration not stated), the growth inhibition in assay [1] (setting [7]) was 1%; in assay [1] (setting [8]) it was -1%; in assay [1] (at 50.0 µM), 6.5%; in assay [2] (setting [7]) it was 0%; in assay [2] (setting [8]), 2%; in assay [2] (at 50.0 µM) it was -3.65%. Further, the growth inhibition in assay [3] (setting [7]) is -1%; in assay [3] (setting [8]) it was 2%; in assay [3] (at 50.0 µM) it was 10.4%; in assay [4] (setting [7]), -1%; in assay [4] (setting [8]), 6%; in assay [4] (at 50.0 µM), 73% (active). In addition, the growth inhibition in assay [5] (setting [7]) was -1%; in assay [5] (setting [8]) it was -5%; in assay [5] (at 50.0 µM), 1.45%; in assay [6] (setting [7]), 0%; in assay [6] (setting [8]), -1%; in assay [6] (at 50.0 µM), 16.6%.

Turning to `O=C1OC(CCl)CC12CC(CCl)OC2=O` (configuration not stated), the growth inhibition in assay [1] (setting [7]) is 1%; in assay [1] (setting [8]), 2%; in assay [1] (at 50.0 µM), 93.7% (active); in assay [2] (setting [7]), -4%; in assay [2] (setting [8]) it was 3%; in assay [2] (at 50.0 µM), 89.7% (active). Moreover, the growth inhibition is -1% in assay [3] (setting [7]); 1% in assay [3] (setting [8]); 94% (active) in assay [3] (at 50.0 µM); -1% in assay [4] (setting [7]); 1% in assay [4] (setting [8]); 79.6% (active) in assay [4] (at 50.0 µM). In addition, the growth inhibition in assay [5] (setting [7]) was 0%; in assay [5] (setting [8]), -3%; in assay [5] (at 50.0 µM), 96% (active); in assay [6] (setting [7]) it was -3%; in assay [6] (setting [8]) it was 0%; in assay [6] (at 50.0 µM) it was 95.9% (active).

On to `O=C1/C(=C/c2cccc(O)c2)COc2ccccc21`, for which the growth inhibition was 21% in assay [1] (setting [7]); 95% (active) in assay [1] (setting [8]); 93.8% (active) in assay [1] (at 50.0 µM); 34% in assay [2] (setting [7]); 98% (active) in assay [2] (setting [8]); 96.1% (active) in assay [2] (at 50.0 µM). Moreover, the growth inhibition is 63% in assay [3] (setting [7]); 98% (active) in assay [3] (setting [8]); 96.2% (active) in assay [3] (at 50.0 µM); 9% in assay [4] (setting [7]); 95% (active) in assay [4] (setting [8]); 91.6% (active) in assay [4] (at 50.0 µM). Further, the growth inhibition in assay [5] (setting [7]) is 58%; in assay [5] (setting [8]) it was 95% (active); in assay [5] (at 50.0 µM), 95.8% (active); in assay [6] (setting [7]), 77% (active); in assay [6] (setting [8]), 97% (active); in assay [6] (at 50.0 µM), 96.8% (active).

Turning to `CC(C)CCCC(C)C1CCC2C3C=CC4=CCCCC4(C)C3CCC12C` (configuration not stated), the growth inhibition in assay [1] (setting [7]) is -18%; in assay [1] (setting [8]), 95% (active); in assay [1] (at 50.0 µM), 97.6% (active); in assay [2] (setting [7]) it was 3%; in assay [2] (setting [8]) it was 98% (active); in assay [2] (at 50.0 µM), 94.8% (active). Moreover, the growth inhibition was -8% in assay [3] (setting [7]); 96% (active) in assay [3] (setting [8]); 8.35% in assay [3] (at 50.0 µM); -5% in assay [4] (setting [7]); 94% (active) in assay [4] (setting [8]); 93% (active) in assay [4] (at 50.0 µM). The growth inhibition in assay [5] (setting [7]) was -4%; in assay [5] (setting [8]), 93% (active); in assay [5] (at 50.0 µM) it was 91.2% (active); in assay [6] (setting [7]), 31%; in assay [6] (setting [8]) it was 98% (active); in assay [6] (at 50.0 µM), 98.1% (active).

Take `COC(=O)C(=C(c1ccccc1)c1ccccc1)c1ccccc1`: the growth inhibition in assay [1] (setting [7]) was 3%; in assay [1] (setting [8]), -1%; in assay [1] (at 50.0 µM), 25.8%; in assay [2] (setting [7]), 0%; in assay [2] (setting [8]), 4%; in assay [2] (at 50.0 µM), 23.1%. Moreover, the growth inhibition in assay [3] (setting [7]) is 4%; in assay [3] (setting [8]), -1%; in assay [3] (at 50.0 µM) it was 52%; in assay [4] (setting [7]), 0%; in assay [4] (setting [8]) it was 4%; in assay [4] (at 50.0 µM) it was 43.1%. Besides, the growth inhibition in assay [5] (setting [7]) is -2%; in assay [5] (setting [8]) it was -3%; in assay [5] (at 50.0 µM), 89.6% (active); in assay [6] (setting [7]), -3%; in assay [6] (setting [8]), 7%; in assay [6] (at 50.0 µM) it was 35.6%.

On to `N#CNc1nc(N)c(-c2ccc(Cl)cc2)c(C(=O)Nc2ccc(Cl)c(Cl)c2)n1`, for which the growth inhibition in assay [1] (setting [7]) is -1%; in assay [1] (setting [8]) it was 1%; in assay [1] (at 50.0 µM), -5.15%; in assay [2] (setting [7]), -3%; in assay [2] (setting [8]), -2%; in assay [2] (at 50.0 µM), 14%. Moreover, the growth inhibition is -2% in assay [3] (setting [7]); 4% in assay [3] (setting [8]); -8% in assay [3] (at 50.0 µM); -4% in assay [4] (setting [7]); 1% in assay [4] (setting [8]); -6.6% in assay [4] (at 50.0 µM). Besides, the growth inhibition in assay [5] (setting [7]) is -2%; in assay [5] (setting [8]) it was 1%; in assay [5] (at 50.0 µM), 4.2%; in assay [6] (setting [7]), -1%; in assay [6] (setting [8]), -2%; in assay [6] (at 50.0 µM) it was -22.4%.

Regarding `O=C(c1ccccc1)N(C1CCCCC1)C1CCCCC1`, the growth inhibition in assay [1] (setting [7]) was 7%; in assay [1] (setting [8]), 97% (active); in assay [1] (at 50.0 µM), 98.1% (active); in assay [2] (setting [7]), 1%; in assay [2] (setting [8]), 98% (active); in assay [2] (at 50.0 µM), 98.5% (active). Besides, the growth inhibition was 5% in assay [3] (setting [7]); 97% (active) in assay [3] (setting [8]); 99% (active) in assay [3] (at 50.0 µM); -2% in assay [4] (setting [7]); 95% (active) in assay [4] (setting [8]); 98.9% (active) in assay [4] (at 50.0 µM). Moreover, the growth inhibition was -3% in assay [5] (setting [7]); 93% (active) in assay [5] (setting [8]); 98% (active) in assay [5] (at 50.0 µM); 5% in assay [6] (setting [7]); 97% (active) in assay [6] (setting [8]); 98.3% (active) in assay [6] (at 50.0 µM).

The values above are taken from PubChem BioAssay (NCI).
